Molecules are shown by their SMILES. Calls of active or inactive are those of the source. The calls were made as follows: active = hit-call score of the fitted dose curve at least 0.9, where 1 is the maximum; inactive = score below 0.9.

In PubChem BioAssay (EPA / NIEHS) one finds outcome and AC50 data, which are given here for 40 molecules.

Read-out in this experiment: Early growth response protein 1 (EGR1) transcription factor, EGR1 (gene 1958)
Briefly: LTEA_HepaRG_EGR1: Life Technologies and Expression Analysis (LTEA) Assay for Early growth response protein 1 (EGR1) transcription factor using HepaRG (AID 2283490). To be noted: mRNA level, 48 h; actives raise or lower the signal. The method, then: LTEA_HepaRG is a cell based, multiplexed-readout assay that uses HepaRG, a human liver cell line, with measurements taken at 48 hours after chemical dosing on a 96-well plate.LTEA_HepaRG_EGR1 is one of 102 assay component(s) measured in the LTEA HepaRG cell culture assay. It is a marker of Cell proliferation, survival, death.Data from the assay component LTEA_HepaRG_EGR1 was analyzed into 1 endpoint. This assay endpoint, LTEA_HepaRG_EGR1, was analyzed with bidirectional fitting relative to DMSO as the negative control and baseline of activity. Using a type of inducible reporter, measures of mRNA induction for gain or loss-of-signal activity can be used to understand regulation of transcription factor activity. To generalize the intended target to other relatable targets, this assay endpoint is annotated to the dna binding intended target family, where the subfamily is zinc finger.
A total of 1060 chemcials from the ToxCast library were tested in eight-point concentration-response experiments. Cell culture and cytotoxicity assays were conducted at Thermo Fisher Scientific's Custom Services facility (Madison, WI). A single lot of human HepaRG cells (Thermo Fisher Scientific, Frederick, MD) was used for the cell culture experiments. 96-well format collagen type I coated plates of human HepaRG cells were prepared using established methods. Briefly, cryopreserved HepaRG cells were thawed, plated at a density of approximately 100,000 cells/well in HepaRG Thaw, Plate, and General Purpose media (HPRG770, Thermo Fisher Scientific), and incubated for 48 hours. 0.5% DMSO was selected as vehicle control to balance the requisite need of DMSO in HepaRG cultures to maintain differentiation (for example, baseline metabolism, proportions of hepatocytes vs. cholangiocytes), while enabling further hepatic receptor pathway activation (for example, PXR and CAR) in response to chemical exposure. 48 hours after plating, the culture medium was replaced with HepaRG Serum-Free Incudtion Media. Cells were exposed to each test chemical in duplicate and maintained in CO2 incubators for another 48 hours. Chemical plates were thawed to room temperature and 200x concentrations of treatment groups were prepared. 8-point conentration-reponse curves were made with the highest exposure at 100 uM, followed by half-log dilutions, all in 0.5% DMSO. Each test plate contained variouse controls, induction positive controls (1mM phenobarbital), cytotoxicity positive controls ([…] aflatoxin B1), vehicle controls (0.5% DMSO), and total lysis controls (0.5% DMSO). Cell morphology images were taken using an Essen IncuCyte FLR automated microscope, with six 96-well plates imaged in about 24 minutes. Images were captured and exported and JPEG files. Spent culture media was transfered to black-well plates for the LDH assay, and remaining media was sorted at -80 C for later use. Cells were treated with RLT buffer and frozen until shipped for gene expression analysis. Total RNA was isolated from the cell suspension in 75 uL of Buffer RLT (Qiagen, Germantown, MD 20874) by Quintiles/Expression Analysis (Durham, NC) using a custom isolation procedure. Total RNA from each plate well was transferred to a preamplification plate. Fluidigm's 96.96 Dynamic ArrayTM (Fluidigm, Amsterdam, the Netherlands) technology was used for gene expression analyses by quantitative reverse transcription polymerase chain reaction (qRT-PCR, performed by Quintiles/Expression Analysis, Durham, NC)89. Standard TaqManTM Assays (Applied Biosystems/ThermoFisher Scientific, Foster City, CA) were used to assess the expression of 93 genes selected based on their selectivity and sensitivity to important hepatic receptors known to be modulated by environmental chemicals; importance in human hepatocyte functionality; and hepatotoxicity. […]
For the molecule `c1ccc2n[nH]nc2c1`, the molecule was classed as inactive.

As to `CN1C(=O)CC[C@H]1c1cccnc1`, the molecule was called inactive.

For `CCCCCCCCCCCC[N+](C)(C)C`, the AC50 is 83.9 µM (active).

Regarding `Oc1ccc2ccccc2c1`, the call was inactive.

As to `Cc1cc(F)ccc1-c1cc(N2CC[C@@H](O)[C@H]2CO)ncc1N(C)C(=O)C(C)(C)c1cc(C(F)(F)F)cc(C(F)(F)F)c1`, the AC50 is 61.2 µM (active).

For the molecule `Cc1cn([C@H]2C[C@H](N=[N+]=[N-])[C@@H](CO)O2)c(=O)[nH]c1=O`, the outcome was inactive.

Regarding `CC(C)(c1cc(Br)c(O)c(Br)c1)c1cc(Br)c(O)c(Br)c1`, the AC50 is 76.1 µM (active).

On to `C[C@]12CC[C@@H]3c4ccc(O)cc4CC[C@H]3[C@@H]1CC[C@H]2O`, for which the call was inactive.

For the molecule `CN(C)C(=O)C1(N2CCCCC2)CCN(CC[C@@]2(c3ccc(Cl)c(Cl)c3)CN(C(=O)c3ccccc3)CCO2)CC1`, the AC50 was 53.1 µM (active).

As to `Oc1ccccc1`, the call was inactive.

For `CCCCCCCC[Si](OCC)(OCC)OCC`, the result was inactive.

On to `O=c1c(-c2ccc(O)cc2)coc2cc(O)cc(O)c12`, for which the outcome was inactive.

Take `OC12N=C(c3ccccc3)SC1Cc1cc(Cl)ccc12` (stereo not given): the result was inactive.

Take `O=C1c2ccccc2C(=O)N1CCc1noc(-c2ccc(CN3CCCCCC3)s2)n1`: the result was inactive.

With `O=C(Nc1ccc(Cl)cc1)Nc1ccc(Cl)c(Cl)c1`, the half-maximal activity concentration (AC50) was 12.6 µM (active).

On to `CC(C)(O)c1ccc(CNC(=O)c2cccnc2Oc2ccc3nonc3c2)cc1`, for which the molecule was classed as inactive.

On to `O=C(O)Cc1cc(I)c(Oc2ccc(O)c(I)c2)c(I)c1`, for which the call was inactive.

Turning to `NCc1cccc(C2CCN(C(=O)c3ccc(C#Cc4ccccc4F)o3)CC2)c1`, the molecule was called inactive.

In the case of `O=C(OCCCCCCOC(=O)c1ccccc1)c1ccccc1`, the outcome was inactive.

As to `CC(C)(C)c1cc(/C=C2\SC(N)=NC2=O)cc(C(C)(C)C)c1O`, the AC50 is 50 µM (active).

With `Cc1cc2c(cc1C(F)(F)F)N(C(=O)Nc1ccc(Oc3cccnc3C)nc1)CC2`, the outcome was inactive.

In the case of `CCCCCCCCN(C)CCCCCCCC`, the call was inactive.

Consider `CC[C@H](NC(=O)c1cc(F)ccc1NS(=O)(=O)c1cccc2cccnc12)c1ccccc1`, for which the call was inactive.

As to `Cc1ncc(CO)c(CO)c1O`, the call was inactive.

`O=c1ccc2ccccc2o1`: the molecule was called inactive.

As to `CN1C(=O)N(c2ccccc2Br)Cc2cnc(Nc3ccc4c(c3)OCC(CO)O4)nc21` (stereo not given), the AC50 is 24 µM (active).

Consider `CC1(C)NC(=O)N(c2ccc([N+](=O)[O-])c(C(F)(F)F)c2)C1=O`, for which the molecule was called inactive.

For `Cc1ccc(C(C)C)cc1`, the molecule was called inactive.

`O=CCCCC=O`: the molecule was classed as inactive.

As for `COCC(C)OCC(C)OCC(C)O` (stereo not given), the call was inactive.

Take `OCCO`: the result was inactive.

On to `CC/C(=C(/CC)c1ccc(O)cc1)c1ccc(O)cc1`, for which the AC50 is 77.4 µM (active).

As to `Clc1ccccc1C(c1ccccc1)(c1ccccc1)n1ccnc1`, the AC50 is 71.5 µM (active).

For the molecule `c1ccc(C[n+]2cccc3ccccc32)cc1`, the result was inactive.

In the case of `CCCCOC(=O)CC(CC(=O)OCCCC)(OC(C)=O)C(=O)OCCCC`, the result was inactive.

Take `Cc1c2ccccc2c(C)c2c1ccc1ccccc12`: the molecule was classed as inactive.

As to `CCCCCc1ccc(N)cc1`, the molecule was classed as inactive.

Regarding `O=C=NCCCCCCN=C=O`, the molecule was classed as inactive.

Consider `CCCCCCCCCCCO`, for which the molecule was classed as inactive.

On to `O=C(O)Cn1c(=O)n(Cc2ccc(Br)cc2F)c(=O)c2ccc(Cl)cc21`, for which the molecule was called inactive.
